Measurements as given in PubChem BioAssay (NCI).
Where “and” joins values, the source holds several entries; their conditions need not be identical. Identical values can stand only once. This is part of a sample that, as a whole, favours compounds with a hit. Of some 83,000 tested, about 20% had one in any assay.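 Negative percent growth values reflect cell death: -40 means 40% of the cells present at the start died, and -100 means all died.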 A number with no mark means an inactive call. Calls of active or inactive are those of the source. How the source made its calls: active means growth percent below 10; inactive means the rest.

System: SF-539 CNS
Experiment: NCI-60 one-dose screen, 48 h (100 = growth as untreated, 0 = no growth, -100 = all killed)
Settings: 10 µM unless noted

SMILES	growth
C#C[C@]1(O)CC[C@H]2[C@@H]3CC=C4c5sc(Nc6ncccc6C)nc5CC[C@]4(C)[C@H]3CC[C@@]21C	-56.4% (active)
CC(=O)N(O)CCCCCNC(=O)CCC(=O)N(O)CCCCCNC(=O)CCC(=O)N(O)CCCCCN(CCCCCCCCCC[P+](c1ccccc1)(c1ccccc1)c1ccccc1)CCCCCCCCCC[P+](c1ccccc1)(c1ccccc1)c1ccccc1	-8.94% (active)
O=C1Nc2ccccc2/C1=N\c1nnc(-c2ccccc2)o1	97.8%
CCCCCCCCCC(=O)NC(C)(C)C(=O)N1CCC[C@H]1C(=O)N[C@@H](CC(C)C)C(=O)N[C@@](C)(CC)C(=O)N[C@@H](CCC(N)=O)C(=O)N[C@H](CCC(N)=O)C(=O)NC(C)(C)C(=O)NC(C)(C)C(=O)N[C@@H](CCC(N)=O)C(=O)N[C@H](CC(C)C)C(=O)N[C@H](CO)CC(C)C	-97.7% (active) and -99% (active)
Fc1cccc(Cl)c1/C=N/Nc1nc(N/N=C/c2c(F)cccc2Cl)nc(N2CCCCC2)n1	56.3%
Cc1ccc(/C(N)=N/C(N)=N/c2nc3ccccc3s2)cc1	108%
CCc1cc2c(cc1Cl)nc1c(=O)[nH]c(=O)nc-1n2CCOCC(C)(C)C	84.2%
Cc1csc(/N=C(N)/N=C(\N)c2cccc(Br)c2)n1	92.6%
Brc1cccc(-c2cc(-c3cnc4c(c3)OCCO4)n[nH]2)c1	47.6%
CN(C)CC(=O)Nc1nc(-c2cccc(NS(=O)(=O)c3cccc4c(N(C)C)cccc34)c2)cs1	93.3%
O=C(/C=C/c1cc(Cl)ccc1Cl)Nc1ncc(Cc2ccc(Cl)cc2)s1	-22.6% (active)
Nc1ncc(-c2ccc3ncnc(NCc4ccccc4)c3c2)cn1	44.3%
Cc1ccc(-c2cc3nc(C(Cl)Cl)nc(-c4ccc(S(=O)(=O)N(C)C)cc4)n3n2)cc1	80.3%
CCN(CC)CCOc1ccc(C(=C(c2ccccc2)C2CCCC2)c2ccc(OCCN(CC)CC)cc2)cc1	9.14% (active)
COC(=O)c1cccc(NC2=C(Cl)C(=O)c3nc(C)ccc3C2=O)c1	111%
COc1cc(/C=N\NC(=O)c2ccc3nc(-c4ccc(Br)cc4)[nH]c3c2)cc(OC)c1OC	32.6%
NC1=NC2(CCCC2)N(c2ccc(S(=O)(=O)Nc3nccs3)cc2)C(N)=N1	95%
N#C/C(=N\Nc1ccc(F)cc1)C(=O)Nc1cc(-c2ccccc2)nn1-c1ccccc1	8.69% (active)
Cc1ccc(S(=O)(=O)c2nc(-c3ccc(F)cc3)oc2S(C)(=O)=O)cc1	58.1%
CC(O)c1cccc(/C(N)=N/C(N)=N/c2nc3ccccc3s2)c1 (configuration not stated)	96.8%
CCOc1cccc(/C(N)=N/C(N)=N/c2nc3ccccc3s2)c1	104%
O=C(CCl)Nc1ccc(NC(=O)c2cc(Cl)ccc2O)c(Cl)c1	73.1%
Clc1ccc(CSc2nnc(-c3ccc(Cl)cc3)n2-c2ccccc2)cc1	65.1%
CC(C)(C)OC(=O)NCc1ccc(CNc2c([N+](=O)[O-])cnc3ccccc23)cc1	82.8%
NS(=O)(=O)c1ccc(Nc2nc(N/N=C/c3ccc4c(c3)OCO4)nc(Nc3ccccc3)n2)cc1	16.7%
Cc1cc(=O)oc2cc(OCCCOc3ccc(/C=C/C(=O)Nc4ccc(Br)cc4)cc3)ccc12	87.9%
CNC(=O)c1cc(N2CCc3cc(NC(=O)Nc4ccc(N5CCOCC5)c(C(F)(F)F)c4)ccc32)ccn1	24.1%

System: UACC-257 melanoma
Experiment: as above
Settings: 10 µM unless noted

SMILES	growth
Cc1ccc2c(n1)C(=O)C(Cl)=C(Nc1ccc(C#N)cc1)C2=O	74.8%
CC(C)(O)c1cncc(-c2ccc3ncc(C#N)c(N4CCc5cc(F)c(Cl)cc54)c3c2)c1	11%
O=c1c2ccccc2cc2n1CCN=C2c1ccccc1	110%
O=C(CN1CCN(c2cc(=O)[nH]c3ccc(F)cc23)CC1)N(c1ccccc1)c1ccccc1	106%
CCc1cc(OC(=O)N2CCC(N3CCCCC3)CC2)ccc1Nc1cc(-c2ccc(-n3cccn3)cc2)[nH]n1	-49.1% (active)
CCCC/C(=C\c1ccc(O)c(O)c1)C(=O)NC(Cc1ccccc1)C(=O)C(=O)NCCc1ccc(OC)cc1 (configuration not stated)	100%
CN(C)c1ccc(-c2cc(-c3c[nH]c4ccccc34)nc(N)c2C#N)cc1	56.9%
COc1cc(C(=O)c2cc(C(C)=O)c3ccc(C)cn23)cc(OC)c1OC	76.7%
CCOC(=O)c1ccccc1NC1=C(Cl)C(=O)c2nc(C)ccc2C1=O	99.2%
CN(C)S(=O)(=O)c1ccc(-c2nc(C(Cl)Cl)nc3cc(-c4ccccc4)nn23)cc1	105%
CN1CCN(c2ccc(Nc3nc(NCCCNS(=O)(=O)c4ccc(Cl)cc4)c4sccc4n3)cc2)CC1	-80.2% (active)
O=C1[C@@H]2Cc3c([nH]c4ccccc34)[C@H](c3ccc(Cl)cc3)N2C(=O)CN1C1CCN(Cc2ccccc2)CC1	61.4%
CN1CCN(CCNc2nc(-c3cccc(NS(=O)(=O)c4cccc5c(N(C)C)cccc45)c3)cs2)CC1	53.9%
C#C[C@]1(O)CC[C@H]2[C@@H]3CC=C4c5sc(Nc6ncccc6C)nc5CC[C@]4(C)[C@H]3CC[C@@]21C	-35.8% (active)
CC(=O)N(O)CCCCCNC(=O)CCC(=O)N(O)CCCCCNC(=O)CCC(=O)N(O)CCCCCN(CCCCCCCCCC[P+](c1ccccc1)(c1ccccc1)c1ccccc1)CCCCCCCCCC[P+](c1ccccc1)(c1ccccc1)c1ccccc1	-10.9% (active)
O=C1Nc2ccccc2/C1=N\c1nnc(-c2ccccc2)o1	100%
CCCCCCCCCC(=O)NC(C)(C)C(=O)N1CCC[C@H]1C(=O)N[C@@H](CC(C)C)C(=O)N[C@@](C)(CC)C(=O)N[C@@H](CCC(N)=O)C(=O)N[C@H](CCC(N)=O)C(=O)NC(C)(C)C(=O)NC(C)(C)C(=O)N[C@@H](CCC(N)=O)C(=O)N[C@H](CC(C)C)C(=O)N[C@H](CO)CC(C)C	-95% (active) and -74% (active)
Fc1cccc(Cl)c1/C=N/Nc1nc(N/N=C/c2c(F)cccc2Cl)nc(N2CCCCC2)n1	11.7%
Cc1ccc(/C(N)=N/C(N)=N/c2nc3ccccc3s2)cc1	111%
CCc1cc2c(cc1Cl)nc1c(=O)[nH]c(=O)nc-1n2CCOCC(C)(C)C	73.3%

SMILES	growth
Cc1csc(/N=C(N)/N=C(\N)c2cccc(Br)c2)n1	102%
Brc1cccc(-c2cc(-c3cnc4c(c3)OCCO4)n[nH]2)c1	73.2%
CN(C)CC(=O)Nc1nc(-c2cccc(NS(=O)(=O)c3cccc4c(N(C)C)cccc34)c2)cs1	86%
O=C(/C=C/c1cc(Cl)ccc1Cl)Nc1ncc(Cc2ccc(Cl)cc2)s1	49.1%
Nc1ncc(-c2ccc3ncnc(NCc4ccccc4)c3c2)cn1	85.1%
Cc1ccc(-c2cc3nc(C(Cl)Cl)nc(-c4ccc(S(=O)(=O)N(C)C)cc4)n3n2)cc1	100%
CCN(CC)CCOc1ccc(C(=C(c2ccccc2)C2CCCC2)c2ccc(OCCN(CC)CC)cc2)cc1	14.3%
COC(=O)c1cccc(NC2=C(Cl)C(=O)c3nc(C)ccc3C2=O)c1	62%
COc1cc(/C=N\NC(=O)c2ccc3nc(-c4ccc(Br)cc4)[nH]c3c2)cc(OC)c1OC	33.1%
NC1=NC2(CCCC2)N(c2ccc(S(=O)(=O)Nc3nccs3)cc2)C(N)=N1	101%
N#C/C(=N\Nc1ccc(F)cc1)C(=O)Nc1cc(-c2ccccc2)nn1-c1ccccc1	-13.5% (active)
Cc1ccc(S(=O)(=O)c2nc(-c3ccc(F)cc3)oc2S(C)(=O)=O)cc1	90.3%
CC(O)c1cccc(/C(N)=N/C(N)=N/c2nc3ccccc3s2)c1 (configuration not stated)	103%
CCOc1cccc(/C(N)=N/C(N)=N/c2nc3ccccc3s2)c1	113%
O=C(CCl)Nc1ccc(NC(=O)c2cc(Cl)ccc2O)c(Cl)c1	89.9%
Clc1ccc(CSc2nnc(-c3ccc(Cl)cc3)n2-c2ccccc2)cc1	87.6%
CC(C)(C)OC(=O)NCc1ccc(CNc2c([N+](=O)[O-])cnc3ccccc23)cc1	49%
NS(=O)(=O)c1ccc(Nc2nc(N/N=C/c3ccc4c(c3)OCO4)nc(Nc3ccccc3)n2)cc1	84.6%
Cc1cc(=O)oc2cc(OCCCOc3ccc(/C=C/C(=O)Nc4ccc(Br)cc4)cc3)ccc12	91.4%
CNC(=O)c1cc(N2CCc3cc(NC(=O)Nc4ccc(N5CCOCC5)c(C(F)(F)F)c4)ccc32)ccn1	59.1%
